The record followed here is PubChem BioAssay AID602358 (National Center for Advancing Translational Sciences (NCATS), 2012).

Results filed as inconclusive are left out. Unmarked numbers belong to inactive results. The source made the active and inactive calls. Calls come from the whole dose curve; as a rule, active = well fitted inhibition curve with a large enough effect; inconclusive = small, poorly fitted or top-dose-only effect; inactive = flat fitted curve, though single readings scatter.

Sequence of Luciferin 4-monooxygenase (Photinus pyralis) (P08659 whole entry, looked up): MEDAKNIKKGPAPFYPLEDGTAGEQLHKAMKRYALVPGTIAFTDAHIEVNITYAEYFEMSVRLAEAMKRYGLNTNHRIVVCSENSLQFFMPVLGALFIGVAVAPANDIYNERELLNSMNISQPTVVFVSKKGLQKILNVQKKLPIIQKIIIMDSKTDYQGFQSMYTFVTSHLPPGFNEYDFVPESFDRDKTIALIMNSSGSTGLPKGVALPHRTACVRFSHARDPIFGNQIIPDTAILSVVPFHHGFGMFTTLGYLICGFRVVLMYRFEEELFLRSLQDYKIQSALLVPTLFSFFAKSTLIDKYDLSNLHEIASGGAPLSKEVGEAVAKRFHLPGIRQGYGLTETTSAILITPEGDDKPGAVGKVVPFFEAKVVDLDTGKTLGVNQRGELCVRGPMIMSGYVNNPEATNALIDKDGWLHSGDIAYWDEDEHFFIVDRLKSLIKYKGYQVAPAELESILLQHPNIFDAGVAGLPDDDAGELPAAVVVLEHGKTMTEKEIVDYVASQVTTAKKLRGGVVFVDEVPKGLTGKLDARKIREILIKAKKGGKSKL

This assay addresses Luciferin 4-monooxygenase (Photinus pyralis) (UniProt P08659). As to the kind of experiment: FLuc inhibitory activity for the follow-up compounds in a biochemical assay with Km concentrations of substrate and 500microM CoASH. Conditions: purified FLuc, Km substrates + 500 uM CoASH, luminescence; series mostly up to 57.5 µM; activity change, negative = inhibition: at the top concentration. The text has this: NCGC Assay Overview: Firefly (Photinus pyralis) luciferase is one of the most commonly used transcriptional reporters. It is considered one of the more dynamically responsive reporters - that is, responsive to changes in reporter transcription - as it requires no post-translational modifications and is enzymatically active directly after protein synthesis (Wood, 1998). With no endogenous expression in mammalian cells and without the requirement of external excitation, it offers very little background signal, thus generally providing excellent signal to background for most assays. Previous profiling work to determine the prevalence of compounds that affect FLuc enzymatic activity (PubChem AID 411) identified that ~3% of the MLSMR library (then at ~72K) inhibited FLuc. […] Of the compounds identified in this profile that inhibited FLuc, 151 compounds were selected for further analysis, in an effort to better understand their mode of inhibiting FLuc. The assay described here was to determine the activity of the compounds in an FLuc assay that contained KM concentrations of substrates and 500uM CoASH.
NCGC Assay Protocol Summary: Reagents: 50mM Tris acetate, pH 7.5; 10mM Mg acetate; 10uM D-luciferin (Sigma #L9504); 10uM ATP; 0.01% Tween-20; 0.05% BSA; 10nM P. pyralis luciferase (Sigma #L9506); 500 uM CoASH Control compounds used were two known firefly luciferase inhibitors (3-(5-(3-chlorophenyl)-1,2,4-oxadiazol-3-yl)benzoic acid and 5-(2-fluorophenyl)-3-phenyl-1,2,4-oxadiazole), and DMSO. Three microliters containing firefly luciferase substrates in buffer (final concentrations: 50mM Tris acetate, pH 7.5, 10mM Mg acetate, 0.01% Tween-20, 0.05% BSA, 10uM D-luciferin, 10uM ATP, and 500 uM CoASH) are dispensed into each well of a Greiner white, solid-bottom 1536-well format plate using a flying reagent dispenser (FRD). These assay plates were then treated with 23nL of compound or DMSO using a Kalypsys pin tool, which allows for delivery of a 12-point intraplate titration of each compound to the assay plate (quantitative HTS), with a final compound concentrations ranging from approximately ~60uM to 0.3nM. One microliter of firefly luciferase in 500mM Tris-acetate buffer was then delivered by FRD to each well for a final enzyme concentration of 10nM. Luciferase activity was then measured using a ViewLux CCD imager (PerkinElmer), with an average exposure time of 2-30 seconds (2X binning, medium/high gain).
As to `Nc1ccc2nc(-c3ccccc3)sc2c1`, the Potency was 0.058 µM (active). Regarding `COc1ccccc1C(=O)Nc1ccc(C(=O)Nc2ccccc2C(=O)O)cc1`, the Potency was 20.6 µM (active). In the case of `CC(C)c1ccc(-c2nc3ccccc3s2)cc1`, the Potency is 0.013 µM (active). Take `COc1ccc(C(=O)Nc2ccccc2C(=O)N/N=C/c2ccc(O)c(OC)c2)cc1`: the Potency was 0.0037 µM (active). Still for that read-out and setting: with `Cc1ccc(C(=O)Nc2cccc(C(=O)O)c2)cc1` the figure was 3.66 µM (active); with `O=C(O)c1ccc(NC(=O)c2ccccc2NC(=O)c2ccccc2Cl)cc1`, 16.3 µM (active).

`COc1ccc2nc(NC(=O)c3ccco3)sc2c1`: the Potency was 0.291 µM (active).

As for `Nc1ccc(-c2nc3ccc(N)cc3s2)cc1`, the Potency is 0.116 µM (active). `COc1ccc2nc(NC(=O)CCc3nc(-c4ccccc4F)no3)sc2c1`: the “activity change, negative = inhibition” value was -17.4%. With `O=C(COC(=O)c1ccccc1[N+](=O)[O-])c1ccc2c(c1)OCO2`, the Potency was 0.0023 µM (active). The same measure, in the same setting: as for `Cc1ccc(C(=O)O/N=C(\N)c2ccccn2)cc1`, the figure is 0.0092 µM (active); as for `CCOc1c(Cl)cc(C(=O)Nc2ccccc2C(=O)O)cc1Cl`, 11.6 µM (active). On the same count and under the same terms, with `CC(=O)Oc1ccc(C(=O)Nc2ccccc2C(=O)Nc2ccc(C(=O)O)cc2)cc1` the figure was 1.46 µM (active). On the same count and under the same terms, with `CC(=O)Nc1cccc(-c2nc3ccccc3s2)c1C` the figure was 13 µM (active); with `CC(C)(C)C(=O)Nc1ccc(-c2nc3ccccc3s2)cc1`, 0.0103 µM (active); with `Cc1ccc2nc(-c3ccc(NC(=O)CN4CCN(C(=O)c5ccco5)CC4)cc3)sc2c1`, 3.66 µM (active). Turning to `Cc1c(NS(C)(=O)=O)cccc1-c1nc2ccccc2s1`, the Potency is 3.66 µM (active). Turning to `NC(=O)Cc1ccc2sc(-c3ccccc3)nc2c1`, the Potency is 1.63 µM (active). With `CC(C)CC(=O)Nc1cccc(C(=O)Nc2ccccc2C(=O)O)c1`, the Potency is 13 µM (active). In the case of `COc1ccccc1C(=O)Nc1ccc(C(=O)O)cc1`, the “activity change, negative = inhibition” value is -27.9%. Turning to `c1ccc2sc(-c3ccc4c(c3)OCO4)nc2c1`, the Potency is 0.103 µM (active).

In the case of `CN(C)S(=O)(=O)c1ccc(C(=O)Nc2ccccc2C(=O)O)cc1`, the Potency is 9.19 µM (active). Same read-out and setting: as for `CC(C)C(=O)Nc1cccc(C(=O)Nc2ccccc2C(=O)O)c1`, the figure is 7.3 µM (active); as for `COc1ccc(C(=O)Nc2ccccc2C(=O)Nc2ccc(C(=O)O)cc2)cc1`, 0.517 µM (active); as for `COc1ccc2nc(NC(=O)c3ccc(NS(=O)(=O)c4cccs4)cc3)sc2c1`, 2.59 µM (active). Take `Cc1ccc(S(=O)(=O)N2CCN(C(=O)c3ccccc3-c3nc4ccccc4s3)CC2)c(C)c1`: the “activity change, negative = inhibition” value is -6.32%.

On to `Oc1ccc(-c2nc3ccccc3s2)c(O)c1`, for which the Potency is 1.83 µM (active).

Take `O=C(Nc1ccccc1-c1nc2ccccc2s1)c1cccnc1`: the “activity change, negative = inhibition” value is -9.13%. Consider `Cc1ccc(NS(=O)(=O)c2ccc(Cl)c(C(=O)Nc3cccc(C(=O)O)c3)c2)cc1`, for which the “activity change, negative = inhibition” value is -9.97%. Regarding `CC(=O)Nc1cccc(C(=O)Nc2ccccc2C(=O)O)c1`, the Potency was 20.6 µM (active). As for `O=C(Nc1ccccc1-c1nc2ccccc2s1)c1ccc(Br)o1`, the “activity change, negative = inhibition” value is -3.85%.

In the case of `O=C(Nc1ccccc1C(=O)O)c1cc(S(=O)(=O)Nc2ccccc2)ccc1Cl`, the “activity change, negative = inhibition” value was -4.97%. Regarding `COc1ccc(-c2nc3ccccc3s2)cc1NC(=O)c1ccc(F)cc1`, the “activity change, negative = inhibition” value is -19.4%. For `O=C(Nc1ccccc1C(=O)O)c1cccc(NC(=O)c2ccccc2Cl)c1`, the Potency was 14.6 µM (active). For the compound `COc1c(C)cccc1C(=O)Nc1ccc(-c2nc3ccccc3s2)c(Cl)c1`, the “activity change, negative = inhibition” value was -16.4%. Regarding `O=C(Nc1ccccc1C(=O)O)c1cccc(NC(=O)c2ccco2)c1`, the Potency was 6.51 µM (active).

Take `COc1ccc2nc(NC(=O)c3nc(S(=O)(=O)Cc4ccc(C)cc4)ncc3Cl)sc2c1`: the Potency was 2.06 µM (active). Consider `Nc1ccccc1C(=O)Nc1cccc(C(=O)O)c1`, for which the Potency was 18.3 µM (active). As to `Cc1cccc(NS(=O)(=O)c2cccc(C(=O)Nc3cccc(C(=O)O)c3)c2)c1`, the “activity change, negative = inhibition” value was -13.2%. With `Cc1ccc(C(=O)Nc2cccc(C(=O)O)c2)cc1S(=O)(=O)N1CCCCC1`, the Potency was 3.66 µM (active).
